DAX1 inh-1 – DAX1 (NR0B1) inhibitors, primary screen, cell-based, HEK293, Gal4-DAX1, luciferase luminescence; Nuclear receptor subfamily 0 group B member 1 (Homo sapiens), P51843; inhibition, % at 6.75 µM; 340,000 tested, 0.99% active; AID 504766, 2011; HEK293 Gal4-DAX1 luciferase reporter;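 active = inhibition above the mean over all tested compounds plus 3 SD, cut at about 4.2% in these data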;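 also: 0% = DAX1-transfected cells with DMSO and 100% = empty-vector control cells with DMSO; inhibition shows as a rise in luminescence from relieved DAX1 repression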
hgDAF12 agonist – H. glycines DAF-12 receptor agonists, primary screen, cell-based, luminescence, HEK293, GAL4 fusion, UAS-luciferase; HEK293 GAL4-hgDAF12 UAS-luciferase reporter, agonist luminescence; normalized to butyrate control; activation, % at 6.8 µM; 370,000 tested, 1.8% active;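 active = activation above a cutoff set at the mean of all screened compounds plus 3 SD, cut at about 10% in these data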;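 also: 0% = DMSO wells and 100% = sodium butyrate wells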
ssDAF-12 act – S. stercoralis DAF-12 nuclear receptor activators, primary screen, cell-based, luminescence, HEK293, GRIP1 co-expression, lit1-tk-luc. activation, % at 6.8 µM. HEK293 ssDAF-12/GRIP1 lit1-tk-luc reporter; % of 3 µM dafachronic acid response. 370,000 tested, 1% active;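 active = activation above the mean over all tested compounds plus 3 SD, cut at about 0.9% in these data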;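 also: 0% = DMSO-only wells and 100% = 3 µM delta7-dafachronic acid wells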
Wee1 degr inh – Wee1 degradation inhibitors, primary screen, cell-based, HeLa, Wee1K328M-luciferase, luminescence. Wee1-like protein kinase (Homo sapiens), P30291. HeLa Luc-Wee1K328M stability; 100% = proteasome inhibitor MG132 effect. reporter increase, % at 5 µM. 220,000 tested, 1.2% active;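 active = activation above the mean of all tested compounds plus 3 SD, set per screening run, cut at about 8.8% in these data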;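 also: cells exposed to compound for 20 h before luminescence read; 0% = DMSO alone and 100% = MG132 at 30 µM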
Target sequence (P30291 whole entry K328M): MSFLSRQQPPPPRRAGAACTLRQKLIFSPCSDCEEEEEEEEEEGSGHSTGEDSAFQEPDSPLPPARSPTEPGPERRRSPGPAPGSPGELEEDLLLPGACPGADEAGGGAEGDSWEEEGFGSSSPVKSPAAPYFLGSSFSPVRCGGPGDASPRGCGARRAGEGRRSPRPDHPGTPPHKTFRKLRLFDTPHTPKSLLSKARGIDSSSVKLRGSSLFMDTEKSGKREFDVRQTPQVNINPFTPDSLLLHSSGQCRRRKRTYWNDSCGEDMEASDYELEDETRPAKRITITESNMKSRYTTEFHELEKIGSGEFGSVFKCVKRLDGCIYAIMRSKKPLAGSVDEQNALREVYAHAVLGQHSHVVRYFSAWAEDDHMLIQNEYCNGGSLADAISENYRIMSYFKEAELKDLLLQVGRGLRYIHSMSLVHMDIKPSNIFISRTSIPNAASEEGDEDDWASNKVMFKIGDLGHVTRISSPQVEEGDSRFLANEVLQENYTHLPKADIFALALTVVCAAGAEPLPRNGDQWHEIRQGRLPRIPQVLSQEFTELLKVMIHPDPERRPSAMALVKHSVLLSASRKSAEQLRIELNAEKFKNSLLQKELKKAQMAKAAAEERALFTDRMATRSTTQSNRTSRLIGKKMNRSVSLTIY
DAX1 inh-2 – DAX1 (NR0B1) inhibitors on StAR promoter, primary screen, cell-based, luminescence, SF-1 (NR5A1), full-length DAX-1 | HEK293T StAR-luciferase reporter, SF-1/DAX-1 repression relief | inhibition, % at 6.8 µM | 370,000 tested, 1.1% active | AID 652010, 2013;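 active = inhibition above the mean over all tested compounds plus 3 SD, cut at about 3.6% in these data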;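 also: 0% = DAX-1 cells with DMSO and 100% = cells lacking DAX-1 with DMSO; higher inhibition means more luminescence from relief of DAX-1 repression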
hcDAF12 agonist – H. contortus DAF-12 nuclear receptor activators, primary screen, cell-based, luminescence, HEK293, lit1-tk-luc reporter. HEK293 hcDAF-12 lit1-tk-luc reporter; 0% DMSO, 100% Δ7-dafachronic acid. activation, % at 6.8 µM. 370,000 tested, 1.4% active. AID 652067, 2013;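 active = activation above the mean of all tested compounds plus 3 SD, cut at about 5.5% in these data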;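 also: 100% = response to 3 µM Δ7-dafachronic acid high control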
* marks the source's active call; other numbers are inactive results. An excerpt weighted towards active compounds, which were near 4.6% of everything screened.

Screening Cc1ccccc1N/N=C/c1c(C)nc2ccccn12 returned DAX1 inh-1 0.1, hgDAF12 agonist 0.2, ssDAF-12 act 0.1, DAX1 inh-2 0.0 and hcDAF12 agonist 2.3.
For Cc1ccc(NC(=O)CCCc2ccccc2)nc1 the results were DAX1 inh-1 1.4, hgDAF12 agonist 7.7, ssDAF-12 act -1.1, Wee1 degr inh -1.6, DAX1 inh-2 3.8* and hcDAF12 agonist 2.0.
Cc1ccc(C(=O)NCCCc2ccccc2)s1 was read as DAX1 inh-1 3.0, hgDAF12 agonist 9.6, ssDAF-12 act -0.3, Wee1 degr inh 2.7, DAX1 inh-2 1.5 and hcDAF12 agonist 6.2*.
Screening CCN(C(=O)COC(=O)Cc1c[nH]c2ccccc12)C1CCS(=O)(=O)C1 (centres undefined) returned DAX1 inh-1 -0.5, hgDAF12 agonist 1.6, ssDAF-12 act 1.2*, DAX1 inh-2 -0.1 and hcDAF12 agonist 6.1*.
Screening O=C(Nc1ccc(Br)cc1)c1cnc[nH]1 returned DAX1 inh-1 3.0, hgDAF12 agonist 10.5*, ssDAF-12 act 0.5, DAX1 inh-2 0.3 and hcDAF12 agonist 6.5*.
COc1ccc(CNC(=O)C2(C)Cc3c(-c4cccc(NC(C)=O)c4)ccnc3O2)cc1OC (centres undefined) was read as hgDAF12 agonist -0.1, ssDAF-12 act -1.3, DAX1 inh-2 -1.8 and hcDAF12 agonist -0.3.
For CC1Cc2ccccc2N1C(=O)CSc1nn2c(=O)c(C(C)(C)C)nnc2s1 (centres undefined) the results were DAX1 inh-1 -1.2, hgDAF12 agonist 1.3, ssDAF-12 act -1.4, Wee1 degr inh 10.4*, DAX1 inh-2 -1.0 and hcDAF12 agonist -0.8.
Screening CCOC(=O)N1CCN(c2ccccc2OC)CC1 returned DAX1 inh-1 0.3, hgDAF12 agonist -3.4, ssDAF-12 act -1.1, Wee1 degr inh 9.6*, DAX1 inh-2 1.0 and hcDAF12 agonist -1.4.
`O=c1[nH][nH]c2c1[C@H](c1ccc(F)cc1)O[C@H](CCC(F)(F)F)C2` gave hgDAF12 agonist 0.5, ssDAF-12 act -0.6, DAX1 inh-2 -0.2 and hcDAF12 agonist -1.2.
Screening Cc1cccc2nc(CSc3nnc4ccccn34)cn12 returned DAX1 inh-1 1.9, hgDAF12 agonist 12.0*, ssDAF-12 act 0.2, Wee1 degr inh 0.8, DAX1 inh-2 3.5 and hcDAF12 agonist 5.8*.
Screening COc1cc(O)cc2occ(-c3ccc(O)cc3)c(=O)c12 returned DAX1 inh-1 1.7, hgDAF12 agonist 1.2, ssDAF-12 act -1.3, Wee1 degr inh 2.8, DAX1 inh-2 -0.2 and hcDAF12 agonist 0.4.
`CC(C)(C)c1ccc(C#C[C@@H]2C=C[C@H](O)[C@@H](COC(=O)Nc3ccccc3)O2)cc1` gave hgDAF12 agonist 5.2, ssDAF-12 act 1.9*, DAX1 inh-2 1.4 and hcDAF12 agonist 5.8*.
Cc1cc(NC(=O)Nc2ccc(Cl)cc2)no1 was read as DAX1 inh-1 4.8*, hgDAF12 agonist 2.5, ssDAF-12 act -1.1, DAX1 inh-2 0.6 and hcDAF12 agonist 2.0.
For CCc1ccccc1OCC(=O)Nc1cc(S(=O)(=O)N(CC)CC)ccc1N1CCOCC1 the results were DAX1 inh-1 -0.4, hgDAF12 agonist 2.2, ssDAF-12 act -1.1, DAX1 inh-2 1.0 and hcDAF12 agonist -2.5.
`CCOc1ccc(N(C(C)C(=O)N2CCCCCC2)S(C)(=O)=O)cc1` (centres undefined) gave DAX1 inh-1 3.8, hgDAF12 agonist -3.3, ssDAF-12 act 1.5*, DAX1 inh-2 0.0 and hcDAF12 agonist -2.0.
`CCOC(=O)c1cnn2c(C)cc(-c3ccc(F)cc3)nc12` gave DAX1 inh-1 1.3, hgDAF12 agonist 11.9*, ssDAF-12 act 0.2, Wee1 degr inh 1.4, DAX1 inh-2 2.9 and hcDAF12 agonist 2.2.
For CC1C(=O)N(Cc2cn(Cc3ccco3)nn2)CCS(=O)(=O)N1Cc1ccc(-c2ccc(F)cc2)cc1 (centres undefined) the results were DAX1 inh-1 0.6, hgDAF12 agonist 0.5, ssDAF-12 act -1.6, DAX1 inh-2 -0.1 and hcDAF12 agonist -1.7.
CC(=O)N/C(=C\c1ccccc1)C(=O)OCC(=O)c1c(N)n(CC(C)C)c(=O)n(C)c1=O was read as DAX1 inh-1 4.4*, hgDAF12 agonist -0.8, ssDAF-12 act -1.0, DAX1 inh-2 0.7 and hcDAF12 agonist -1.1.
For COC(=O)[C@]12C[C@H](CC(=O)N3CCCCC3)C(=O)N(CCc3ccc(OC)c(OC)c3)C1=C[C@H](C1CCCC1)O[C@@H]2C the results were hgDAF12 agonist 0.0, ssDAF-12 act -1.6, DAX1 inh-2 0.3 and hcDAF12 agonist -2.0.
Screening CC(C)c1ccc2oc(=O)cc(CN3CCN(c4ccc(F)cc4)CC3)c2c1 returned DAX1 inh-1 0.4, hgDAF12 agonist -0.6, ssDAF-12 act -0.9, Wee1 degr inh -1.7, DAX1 inh-2 -0.3 and hcDAF12 agonist -1.5.
`Cc1cccc(C)c1NC(=O)c1c[nH]c2ccccc12` gave DAX1 inh-1 0.7, hgDAF12 agonist 6.6, ssDAF-12 act -0.6, DAX1 inh-2 0.8 and hcDAF12 agonist 6.2*.
Screening O=C(CCc1nnc(CCCCc2ccccc2)o1)N(CCO)Cc1ccccc1 returned DAX1 inh-1 0.5, hgDAF12 agonist 3.4, ssDAF-12 act -1.5, Wee1 degr inh 0.4, DAX1 inh-2 0.0 and hcDAF12 agonist -1.6.
`O=C(Nc1ccc(Cl)cc1)C1C2CCCCC21` (centres undefined) gave DAX1 inh-1 0.8, hgDAF12 agonist 11.7*, ssDAF-12 act 1.2*, DAX1 inh-2 1.5 and hcDAF12 agonist 3.0.
O=C(Cn1c(=O)n(Cc2ccco2)c(=O)c2ccccc21)Nc1cccc(Cl)c1 was read as DAX1 inh-1 1.5, hgDAF12 agonist 11.2*, ssDAF-12 act -1.1, Wee1 degr inh 3.5, DAX1 inh-2 0.0 and hcDAF12 agonist 1.5.
For CSc1nnc(-c2ccccc2Cl)o1 the results were DAX1 inh-1 3.8, hgDAF12 agonist 0.8, ssDAF-12 act -1.0, Wee1 degr inh 1.2, DAX1 inh-2 0.5 and hcDAF12 agonist -1.2.
`COc1ccc(CCNC(=O)c2ccccc2OCc2c(C)noc2C)cc1` gave DAX1 inh-1 -1.0, hgDAF12 agonist -0.8, ssDAF-12 act -1.4, DAX1 inh-2 3.7* and hcDAF12 agonist -1.3.
